NTR1 ag: agonists of human NTR1, primary screen, imaging, U2OS cells, beta-arrestin-GFP, high content; Neurotensin receptor type 1 (Homo sapiens), P30989; NTR1-U2OS beta-arrestin-GFP spot imaging, agonist mode; activation, % at 20 µM; hit rate 0.17% among 330,000; AID 493036, 2011;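 active = activation at or above 40% of the spot to cytoplasm intensity ratio, with at least 20 cells analyzed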
CHO-K1 Ca antag: M1 antagonist counterscreen hit in parental CHO-K1 cells | ATP-induced calcium, Fluo-8 fluorescence | inhibition, % at 3 µM | hit rate 0.6% among 360,000 | AID 602250;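 active = inhibition above a per-plate cutoff, the plate's mean sample inhibition plus 3 SD, cut at about 24% in these data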
TMEM16A inh: TMEM16A chloride channel inhibitors, primary screen, cell-based, HTS | Anoctamin-1 (Mus musculus), Q8BHY3 | HEK293 TMEM16A/YFP iodide influx fluorescence, ionomycin | normalized B-score (activity score, 25-100; higher = stronger inhibition) at 10 µM | hit rate 1.2% among 310,000 | AID 588511, 2011;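 active = ratio plate-corrected score three or more library SD toward inhibition, starting fluorescence score within five deviations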;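 also: score derived from kinetic fluorescence span divided by baseline fluorescence per well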
CHO-K1 Ca ag: counter-screen for M1 agonists: effect in parental CHO-K1 cells | hit rate 0.48% among 360,000 | AID 602248, 2012 | Fluo-8 calcium fluorescence; scaled to maximal ATP response, vehicle zero | activation, % at 3 µM; in the data active = activation above about 15%;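 also: untransfected CHO-K1 host cells lacking M1 receptor as counterscreen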
ANO1 activ: TMEM16A chloride channel activators or potentiators, primary screen, cell-based, HTS; B-score at 10 µM; Anoctamin-1 (Mus musculus), Q8BHY3; HEK293 TMEM16A/YFP-H148Q/I152L, iodide quench fluorescence; active compounds read low; hit rate 0.3% among 340,000;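 active = fluorescence-ratio B-score plate-corrected deviation score at least 3 library SD below zero, with starting fluorescence score within 5 deviations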;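 also: channel opened by trigger with iodide after compound preincubation; score built on the fluorescence ratio of max minus min over baseline; more negative score means more quench and so TMEM16A activation or potentiation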
M1 PAM parental: nonselective calcium activators in parental CHO-K1 cells, primary screen, counter-screen for M1 PAM project, cell-based, Fluo-8 calcium fluorescence, full deck, 1536-well; ATP EC20; 0% at ATP EC20, 100% at ATP max; activation, % at 3 µM; hit rate 0.02% among 360,000; AID 602247, 2012;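 active = activation above the run cutoff, the mean activation of all test compounds plus 3 SD, cut at about 40% in these data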;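 also: peak over basal fluorescence ratio in a 140 s read after ATP addition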
TMEM16A reconf: TMEM16A chloride channel inhibitors, confirmation, cell-based, re-confirmation. hit rate 39% among 2,300. shares compounds with TMEM16A inh. inhibition, % at 10 µM. HEK293 TMEM16A/YFP-H148Q, iodide quench fluorescence; ionomycin added to raise cell calcium;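 active = mean duplicate percent inhibition, scaled so buffer wells are 0 and the reference blocker 100, over three buffer SD above buffer mean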
HEK293 Ca mobil: calcium mobilization in TMEM16A/YFP HEK293 cells, confirmation, counter-screen for TMEM16A inhibitor project | shares compounds with TMEM16A inh | Fluo4 calcium mobilization | calcium response (% of ionomycin), % at 10 µM | hit rate 2% among 2,300 | AID 652231, 2013;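 active = duplicate-averaged calcium signal over 20% of the ionomycin maximum, relative to buffer baseline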;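 also: each well's signal is peak minus trough fluorescence divided by its pre-addition baseline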
Parental YFP cnt: iodide YFP quench changes in parental YFP-HEK293, counter-screen for TMEM16A inhibitor project, cell-based | shares compounds with TMEM16A inh | ionomycin | YFP ratio F(max-min)/F0 at 10 µM | 2,300 tested, under 10 active | AID 652233, 2013;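 active = yellow fluorescent protein signal ratio exceeding the buffer control mean by over 5 SD of those controls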;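 also: ratio is mean of duplicate wells from kinetic YFP trace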
ClC-1 rat inh: ClC-1 chloride channel inhibition, selectivity assay for TMEM16A inhibitor project, cell-based, voltage-dependent ClC-1; shares compounds with TMEM16A inh; CHO ClC-1-YFP, iodide influx fluorescence quench; iodide control reads 0, buffer control 100; ratio percent, % at 10 µM; 2,300 tested, under 10 active;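 active = duplicate-mean ratio percent above the mean of iodide-only control wells, which defines zero, plus 5 of their SD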;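 also: higher percent means stronger block of ClC-1 iodide influx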
Target sequence (P35524 whole entry, looked up): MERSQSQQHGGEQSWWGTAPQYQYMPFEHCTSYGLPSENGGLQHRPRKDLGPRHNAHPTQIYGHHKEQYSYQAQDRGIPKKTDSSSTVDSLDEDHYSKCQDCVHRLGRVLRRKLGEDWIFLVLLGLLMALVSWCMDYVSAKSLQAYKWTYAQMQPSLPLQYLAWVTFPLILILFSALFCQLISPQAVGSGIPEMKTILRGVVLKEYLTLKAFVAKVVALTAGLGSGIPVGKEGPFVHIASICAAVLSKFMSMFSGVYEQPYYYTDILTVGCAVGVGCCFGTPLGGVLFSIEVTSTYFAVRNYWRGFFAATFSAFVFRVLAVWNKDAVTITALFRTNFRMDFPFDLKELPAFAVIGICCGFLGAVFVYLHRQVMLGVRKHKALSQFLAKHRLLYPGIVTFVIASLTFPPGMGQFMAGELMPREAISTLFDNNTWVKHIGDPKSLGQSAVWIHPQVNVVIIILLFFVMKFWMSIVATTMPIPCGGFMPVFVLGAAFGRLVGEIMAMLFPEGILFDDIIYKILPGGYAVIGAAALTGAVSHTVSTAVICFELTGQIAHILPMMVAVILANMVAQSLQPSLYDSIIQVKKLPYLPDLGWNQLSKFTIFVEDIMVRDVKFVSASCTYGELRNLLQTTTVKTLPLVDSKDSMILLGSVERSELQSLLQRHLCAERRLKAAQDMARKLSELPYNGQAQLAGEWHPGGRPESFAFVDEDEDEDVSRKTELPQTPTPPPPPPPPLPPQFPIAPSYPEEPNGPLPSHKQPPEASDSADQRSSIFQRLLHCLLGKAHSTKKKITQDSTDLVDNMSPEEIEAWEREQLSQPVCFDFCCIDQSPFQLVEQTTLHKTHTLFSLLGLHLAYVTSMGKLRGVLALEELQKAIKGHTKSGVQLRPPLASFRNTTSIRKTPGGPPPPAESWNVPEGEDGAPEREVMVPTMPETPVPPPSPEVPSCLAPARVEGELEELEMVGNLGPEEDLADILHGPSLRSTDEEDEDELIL
Each line names hits and unclear results; the compound was inactive in the other large screens (follow-up assays come after a bar, where shown). Most compounds without a hit are left out; they make up all but 2.2% or so of the library.

CC1=CC(C)C(C(=O)O)C(C(=O)O)C1 (stereo not given)	TMEM16A inh 100 | TMEM16A reconf inactive | HEK293 Ca mobil inactive | Parental YFP cnt inactive | ClC-1 rat inh inactive
O=C(OCc1ccc(Cl)cc1)c1ccccc1C(=O)c1ccccc1	TMEM16A inh 100 | TMEM16A reconf inactive | HEK293 Ca mobil inactive | Parental YFP cnt inactive | ClC-1 rat inh inactive
COc1ccc(CCCc2nnc(SCC(=O)Nc3cccc(C)c3)o2)cc1	TMEM16A inh 25 | TMEM16A reconf 18% | HEK293 Ca mobil inactive | Parental YFP cnt inactive | ClC-1 rat inh inactive
C[C@H](CO)N1C[C@H](C)[C@H](CN(C)C(=O)C2CC2)OCc2cnnn2CCCC1=O	none (no result: NTR1 ag, TMEM16A inh, ANO1 activ)
COc1ccc(Cn2c(CCC(=O)Nc3ccccc3)nc3cccnc32)cc1	none
Cc1ccc(S(=O)(=O)Nc2ccccc2C(=O)Nc2nc(-c3ccc(F)cc3)cs2)cc1	CHO-K1 Ca antag 25.8, TMEM16A inh 25, CHO-K1 Ca ag 15.9 | TMEM16A reconf 39.0% | HEK293 Ca mobil inactive | Parental YFP cnt inactive | ClC-1 rat inh inactive
Cc1ccc(Nc2nc3nonc3[nH]c2=O)cc1Cl	CHO-K1 Ca antag 29.6, TMEM16A inh 100 | TMEM16A reconf 40.5% | HEK293 Ca mobil inactive | Parental YFP cnt inactive | ClC-1 rat inh inactive
CCCCCC1C(=O)C[C@@H]2CCN3C(=O)CCC[C@H]1[C@H]23 (stereo not given in full)	none (no result: TMEM16A inh, ANO1 activ)
O=C(NCc1cccc(Cl)c1)c1cccc(OC2CCN(C(=O)C3CC3)CC2)c1	TMEM16A inh 100 | TMEM16A reconf inactive | HEK293 Ca mobil inactive | Parental YFP cnt inactive | ClC-1 rat inh inactive
Cc1oc2cc3oc(=O)c(CCC(=O)NC4CC4)c(C)c3cc2c1C	TMEM16A inh 25 | TMEM16A reconf inactive | HEK293 Ca mobil inactive | Parental YFP cnt inactive | ClC-1 rat inh inactive
C=CCOC(=O)C1=C(C)NC(C)=C(C(=O)OCC=C)C1c1ccco1	none | TMEM16A reconf inactive | HEK293 Ca mobil inactive | Parental YFP cnt inactive | ClC-1 rat inh inactive
COc1ccc(C2SCC(=O)N2CCCN(C)C)cc1 (stereo not given)	TMEM16A inh 25 | TMEM16A reconf inactive | HEK293 Ca mobil inactive | Parental YFP cnt inactive | ClC-1 rat inh inactive
CCOC(=O)N1CCN(S(=O)(=O)c2cc(OCC(=O)NC3CCCCC3)c(C)cc2Cl)CC1	none
COc1cccc(CNS(=O)(=O)c2c(C)nc3sccn3c2=O)c1	none
O=C(NCc1ccccc1)c1cccc(COc2cccc(Cl)c2)c1	none
CCc1cc(/C(Cc2ccccn2)=N\O)c(O)cc1O	none
O=C1C2C(C(=O)N1/N=C/c1cc(Br)cc([N+](=O)[O-])c1O)C1C=CC2C12CC2 (stereo not given)	none | TMEM16A reconf 19% | HEK293 Ca mobil inactive | Parental YFP cnt inactive | ClC-1 rat inh inactive
Cc1cccc(NC(=S)NCCSc2ccc(Cl)cc2)c1	TMEM16A inh 100 | TMEM16A reconf 71.5% | HEK293 Ca mobil inactive | Parental YFP cnt inactive | ClC-1 rat inh inactive
C/C(=N\Nc1ccccn1)c1ccc(C#N)cc1	none
O=S(=O)(NCc1ccncc1)c1ccc(Br)s1	TMEM16A inh 100 | TMEM16A reconf inactive | HEK293 Ca mobil inactive | Parental YFP cnt inactive | ClC-1 rat inh inactive
COc1ccc(C2C(C(=O)N3CCN(c4ccccc4)CC3)c3ccccc3C(=O)N2C)cc1OC (stereo not given)	TMEM16A inh 100 | TMEM16A reconf inactive | HEK293 Ca mobil inactive | Parental YFP cnt inactive | ClC-1 rat inh inactive
Cc1ccc(-c2nc(SC(C)C(=O)NC3CC3)n[nH]2)cc1 (stereo not given)	none (no result: NTR1 ag, TMEM16A inh, ANO1 activ)
Cc1sc(NC(=O)c2sc3nc4c(C)cccc4cc3c2N)c(C#N)c1C	none
O=C1NC[C@H](CC2CCCCC2)N(CCc2cccc3ccccc23)C1=O	none (no result: NTR1 ag, TMEM16A inh, ANO1 activ)
COc1ccc(CCCN2CCC(CN3C(=S)NC[C@@H]3Cc3ccccc3)CC2)cc1OC	none (no result: NTR1 ag, TMEM16A inh, ANO1 activ)
COc1ccccc1N1CCN(C(c2ccccc2Cl)c2nnnn2C(C)(C)C)CC1 (stereo not given)	TMEM16A inh 100 | TMEM16A reconf 25% | HEK293 Ca mobil inactive | Parental YFP cnt inactive | ClC-1 rat inh inactive
Nc1cc(S(=O)(=O)N2CCCCC2)ccc1Oc1ccccc1	TMEM16A inh 25 | TMEM16A reconf 16% | HEK293 Ca mobil inactive | Parental YFP cnt inactive | ClC-1 rat inh inactive
O=C(CN1CCN(c2nc(-c3ccc(Cl)cc3)cs2)CC1)NCc1ccco1	TMEM16A inh 25 (no result: ANO1 activ) | TMEM16A reconf inactive | HEK293 Ca mobil 20.0% | Parental YFP cnt inactive | ClC-1 rat inh inactive
O=C(CN(Cc1ccco1)C(=O)c1cc(=O)[nH]c2ccccc12)Nc1ccccc1Br	TMEM16A inh 100 | TMEM16A reconf inactive | HEK293 Ca mobil inactive | Parental YFP cnt inactive | ClC-1 rat inh inactive
Cn1c(N)nc2nc[nH]c2c1=S	none (no result: NTR1 ag, TMEM16A inh)
CC(C)C(=O)N1CCN(c2nc(-c3ccc(Cl)cc3)cs2)CC1	TMEM16A inh 25 | TMEM16A reconf 33.5% | HEK293 Ca mobil inactive | Parental YFP cnt inactive | ClC-1 rat inh inactive
CCN(CC)C(=O)C1=C(C)N(Cc2ccccc2)C(=O)C(CC(=O)NC2CCCC2)C1 (stereo not given)	none (no result: NTR1 ag, TMEM16A inh, ANO1 activ)
Cc1ccccc1-c1nc(-c2ccc(NC(=O)c3cccs3)cc2)no1	none | TMEM16A reconf inactive | HEK293 Ca mobil inactive | Parental YFP cnt inactive | ClC-1 rat inh inactive
CCOC(=O)c1cc2c(nc1N)CC(C)(CC)OC2 (stereo not given)	none | TMEM16A reconf inactive | HEK293 Ca mobil inactive | Parental YFP cnt inactive | ClC-1 rat inh inactive
NC(=S)N/N=C/c1ccccc1	none
Cc1cccc2cc3c(N)c(C(=O)Nc4ccc(N5CCOCC5)cc4)sc3nc12	none | TMEM16A reconf inactive | HEK293 Ca mobil inactive | Parental YFP cnt inactive | ClC-1 rat inh inactive
